Results published in PubChem BioAssay (NCATS).
Inconclusive results are not listed. Where a call stands in place of a potency, no number is given. Activity calls are given as the source filed them. The call rests on the fitted dose curve; in most records, active means well fitted cell-killing curve with a large enough effect; inconclusive means small, poorly fitted or top-dose-only effect, or effect the other way; inactive means flat fitted curve, though single readings scatter. *1 amine or outer side, *2 acyl side, *3 side chain or, on linkers, in order; H or OH if unused. Where a SMILES comes first, the peptide text is derived from it. Bridges are numbered along the chain shown (N, C = ends). [ ]: non-standard residue; d: D form. The star is where a group is joined. pTerphenylCO(4''-OnC5H11) = CCCCCOc1ccc(-c2ccc(-c3ccc(C(=O)*)cc3)cc2)cc1; Orn(4R-OH,5R-OH) = O=C([C@H](C[C@@H](O)[C@@H](O)N[*:3])N[*:1])[*:2]; hTyr(3S-OH,4S-OH) = N[C@H](C(=O)O)[C@H](O)[C@@H](O)c1ccc(O)cc1; Pro(3S-OH,4S-Me) = C[C@H]1CN[C@H](C(=O)O)[C@H]1O; Hyp = O=C(O)[C@@H]1C[C@@H](O)CN1

These compounds were tested on C33A (assay: Primary qHTS to identify gynecologic anti-cancer compounds using libraries of approved drugs and bioactive compounds (AID 1345084; further: nearly all actives have a fitted effect of over 55% in size)). Details: Gynecologic cancer cell panel viability, ATPlite luminescence, 48 h; series mostly up to 57.5 µM.
Procedure, shortened: (§1)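 Cell viability after 48 h drug treatment, ATPlite luminescence readout; five doses.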

| SMILES | Potency |
| --- | --- |
| CC(OC1OCCN(Cc2n[nH]c(=O)[nH]2)C1c1ccc(F)cc1)c1cc(C(F)(F)F)cc(C(F)(F)F)c1 (stereo not drawn) | inactive |
| Fc1ccc(-c2cncc(CN3CCN(c4cccc5c4OCCO5)CC3)c2)cc1 | inactive |
| C=C(CCC1C(C)(O)CCC2C(C)(C)C(O)CCC12C)C(O)CO (stereo not drawn) | inactive |
| CCC[C@@]1(CCc2ccccc2)CC(O)=C([C@H](CC)c2cccc(NS(=O)(=O)c3ccc(C(F)(F)F)cn3)c2)C(=O)O1 | inactive |
| COc1ccc([C@H]2Cc3cccc(O)c3C(=O)O2)cc1OC | inactive |
| C/C=C(/C)C(=O)OC1C=C2C3C(C)C(C)C(OC(=O)C(C)C(C)O)CC3(C)CCC2(C)C2(C)CC(OC(C)=O)C3C(C)(C)C(O)C(=O)CC3(C)C12 (stereo not drawn) | inactive |
| CN1CCN(C2=Nc3ccccc3Nc3ccc(Cl)cc32)CC1 | inactive |
| COc1ccc(NC(=O)c2ccc(-c3ccc(C(=N)N)cc3C)cc2)cc1N1CCN(C)CC1 | inactive |
| O=C(c1ccccn1)N(Cc1cccs1)C1(C(=O)NC2CCCCC2)CCCCC1 | inactive |
| O=c1cc(OCc2ccc(F)cc2)ccn1-c1ccc(OCCN2CCCC2)cc1 | inactive |
| Cc1cccc(N2CCN(C(=O)c3cc(S(=O)(=O)N(C)C)ccc3N3CCCC3)CC2)c1C | inactive |
| N#CC(CCCN1CCN(/N=C/c2cccnc2)CC1)(c1ccccc1)c1ccccc1 | inactive |
| Cc1cccc(C#Cc2cc(F)cc(C#N)c2)n1 | inactive |
| COc1ccncc1C(=O)NC(=O)Nc1ccc(-c2ccccc2)c(C(F)(F)F)c1 | inactive |
| Clc1ccc(Cn2c(Cc3ccccc3)nc3ccccc32)cc1 | inactive |
| Cc1cc2sc(NC(=O)Cc3ccccc3)nc2cc1Cl | inactive |
| O=C(Cc1c(F)cccc1F)Nc1cc(OCc2ccc(Cl)cc2)ccn1 | inactive |
| O=C(c1cc(Cc2n[nH]c(=O)c3ccccc23)ccc1F)N1CCCNCC1 | inactive |
| CCC(C)/C=C(C)/C=C/C1=CC2=CC(=O)C3(C)OC(C)(O)C(C(=O)OC)C3C2=CO1 (stereo not drawn) | inactive |
| CNc1cc2[nH]c(=O)n(-c3ccc(NC(=O)NS(=O)(=O)c4ccc(Cl)s4)cc3)c(=O)c2cc1F | inactive |

| SMILES | Potency |
| --- | --- |
| COc1ccc(-n2c(SCCCN3C(=O)c4cccc5cccc(c45)C3=O)nnc2-c2ccncc2)cc1 | inactive |
| C=C1C(=O)OC2/C=C(\CO)CC/C=C(\C=O)C(O)C(OC(=O)C(C)CC)C12 (stereo not drawn) | inactive |
| O=C(Nc1ccccc1C(=O)Nc1ccc(CCO)cc1)c1ccc([N+](=O)[O-])cc1 | inactive |
| CC1(C)CC[C@]2(C(=O)O)CC[C@]3(C)C(=CCC4[C@@]5(C)C[C@@H](O)[C@H](O)[C@@](C)(CO)C5CC[C@]43C)[C@@H]2[C@@H]1O (stereo partly drawn) | inactive |
| C=C(C(=O)OC[C@H]1O[C@@H](OC(=O)/C=C/c2ccccc2)[C@H](O)[C@@H](O)[C@@H]1O)C(O)CO (stereo partly drawn) | inactive |
| COc1ccccc1OCCNCC(O)CCOc1cccc2[nH]c3ccccc3c12 (stereo not drawn) | inactive |
| CC(C)/C=C1\NC(=O)C(C(C)C)n2c1nc1ccccc1c2=O (stereo not drawn) | inactive |
| CCCCCOc1ccc(-c2ccc(-c3ccc(C(=O)N[C@H]4C[C@@H](O)[C@@H](O)NC(=O)[C@@H]5[C@@H](O)[C@@H](C)CN5C(=O)[C@H]([C@@H](C)O)NC(=O)[C@H]([C@H](O)[C@@H](O)c5ccc(O)cc5)NC(=O)[C@@H]5C[C@@H](O)CN5C(=O)[C@H]([C@@H](C)O)NC4=O)cc3)cc2)cc1 ({pTerphenylCO(4''-OnC5H11)}-[Orn(4R-OH,5R-OH)]T[Hyp][hTyr(3S-OH,4S-OH)]T[Pro(3S-OH,4S-Me)]; lactam 1-C) | inactive |
| COc1ccccc1C(=O)Nc1cc2c(cc1N1CCCC1)n(C)c(=O)n2C | inactive |
| C=C1C(=O)OC2C1CCC1(C)C(O)CCC(=C)C21 (stereo not drawn) | inactive |
| Cc1nc(C#Cc2ccnc(Cl)c2)c(C)n1-c1ccc(OC(F)(F)F)cc1 | inactive |
| COc1cc(CCc2ccc(OCC=C(C)C)cc2)cc(OC)c1OC | inactive |
| CC(=O)[C@H]1CC[C@H]2[C@@H]3CC=C4C[C@@H](OS(=O)(=O)O)CC[C@]4(C)[C@H]3CC[C@]12C | inactive |
| C=C(C(=O)O)[C@@H]1CC=C(CCC(C)=O)[C@@H](C)CC1 | inactive |
| C=C[C@]1(C)C[C@H](O)[C@H]2C(=C)C(=O)O[C@@H]2[C@H]1C(=C)CO | inactive |
| CC[C@H](C)/C=C(C)/C=C/C1=CC2=C(Cl)C(=O)[C@](C)(O)[C@H](OC(C)=O)[C@H]2CO1 | inactive |
| CN(C)C(=O)Nc1cc(-c2ccccc2)ccc1N(C)C | inactive |
| C/C(=C\CO[C@@H]1O[C@H](CO[C@H]2OC[C@](O)(CO)[C@H]2O)[C@@H](O)[C@H](O)[C@H]1O)C(C)(C)O | inactive |
| CC[C@@H](Nc1c(Nc2cccc(C(=O)N(C)C)c2O)c(=O)c1=O)c1cc(C(C)C)co1 | inactive |

The compounds below were run on CAOV3 in the same assay as above. Details: Gynecologic cancer cell panel viability, ATPlite luminescence, 48 h; series mostly up to 57.5 µM.
Procedure, shortened: as §1

| SMILES | Potency |
| --- | --- |
| CC(OC1OCCN(Cc2n[nH]c(=O)[nH]2)C1c1ccc(F)cc1)c1cc(C(F)(F)F)cc(C(F)(F)F)c1 (stereo not drawn) | inactive |
| Fc1ccc(-c2cncc(CN3CCN(c4cccc5c4OCCO5)CC3)c2)cc1 | inactive |
| C=C(CCC1C(C)(O)CCC2C(C)(C)C(O)CCC12C)C(O)CO (stereo not drawn) | inactive |
| CCC[C@@]1(CCc2ccccc2)CC(O)=C([C@H](CC)c2cccc(NS(=O)(=O)c3ccc(C(F)(F)F)cn3)c2)C(=O)O1 | inactive |
| COc1ccc([C@H]2Cc3cccc(O)c3C(=O)O2)cc1OC | inactive |
| C/C=C(/C)C(=O)OC1C=C2C3C(C)C(C)C(OC(=O)C(C)C(C)O)CC3(C)CCC2(C)C2(C)CC(OC(C)=O)C3C(C)(C)C(O)C(=O)CC3(C)C12 (stereo not drawn) | inactive |
| CN1CCN(C2=Nc3ccccc3Nc3ccc(Cl)cc32)CC1 | inactive |
| COc1ccc(NC(=O)c2ccc(-c3ccc(C(=N)N)cc3C)cc2)cc1N1CCN(C)CC1 | inactive |
| O=C(c1ccccn1)N(Cc1cccs1)C1(C(=O)NC2CCCCC2)CCCCC1 | inactive |
| O=c1cc(OCc2ccc(F)cc2)ccn1-c1ccc(OCCN2CCCC2)cc1 | inactive |
| Cc1cccc(N2CCN(C(=O)c3cc(S(=O)(=O)N(C)C)ccc3N3CCCC3)CC2)c1C | inactive |
| N#CC(CCCN1CCN(/N=C/c2cccnc2)CC1)(c1ccccc1)c1ccccc1 | inactive |
| Cc1cccc(C#Cc2cc(F)cc(C#N)c2)n1 | inactive |
| COc1ccncc1C(=O)NC(=O)Nc1ccc(-c2ccccc2)c(C(F)(F)F)c1 | inactive |
| Clc1ccc(Cn2c(Cc3ccccc3)nc3ccccc32)cc1 | inactive |
| Cc1cc2sc(NC(=O)Cc3ccccc3)nc2cc1Cl | inactive |
| O=C(Cc1c(F)cccc1F)Nc1cc(OCc2ccc(Cl)cc2)ccn1 | inactive |
| O=C(c1cc(Cc2n[nH]c(=O)c3ccccc23)ccc1F)N1CCCNCC1 | inactive |
| CCC(C)/C=C(C)/C=C/C1=CC2=CC(=O)C3(C)OC(C)(O)C(C(=O)OC)C3C2=CO1 (stereo not drawn) | inactive |
| CNc1cc2[nH]c(=O)n(-c3ccc(NC(=O)NS(=O)(=O)c4ccc(Cl)s4)cc3)c(=O)c2cc1F | inactive |

| SMILES | Potency |
| --- | --- |
| COc1ccc(-n2c(SCCCN3C(=O)c4cccc5cccc(c45)C3=O)nnc2-c2ccncc2)cc1 | inactive |
| C=C1C(=O)OC2/C=C(\CO)CC/C=C(\C=O)C(O)C(OC(=O)C(C)CC)C12 (stereo not drawn) | inactive |
| O=C(Nc1ccccc1C(=O)Nc1ccc(CCO)cc1)c1ccc([N+](=O)[O-])cc1 | inactive |
| CC1(C)CC[C@]2(C(=O)O)CC[C@]3(C)C(=CCC4[C@@]5(C)C[C@@H](O)[C@H](O)[C@@](C)(CO)C5CC[C@]43C)[C@@H]2[C@@H]1O (stereo partly drawn) | inactive |
| C=C(C(=O)OC[C@H]1O[C@@H](OC(=O)/C=C/c2ccccc2)[C@H](O)[C@@H](O)[C@@H]1O)C(O)CO (stereo partly drawn) | inactive |
| COc1ccccc1OCCNCC(O)CCOc1cccc2[nH]c3ccccc3c12 (stereo not drawn) | inactive |
| CC(C)/C=C1\NC(=O)C(C(C)C)n2c1nc1ccccc1c2=O (stereo not drawn) | inactive |
| CCCCCOc1ccc(-c2ccc(-c3ccc(C(=O)N[C@H]4C[C@@H](O)[C@@H](O)NC(=O)[C@@H]5[C@@H](O)[C@@H](C)CN5C(=O)[C@H]([C@@H](C)O)NC(=O)[C@H]([C@H](O)[C@@H](O)c5ccc(O)cc5)NC(=O)[C@@H]5C[C@@H](O)CN5C(=O)[C@H]([C@@H](C)O)NC4=O)cc3)cc2)cc1 ({pTerphenylCO(4''-OnC5H11)}-[Orn(4R-OH,5R-OH)]T[Hyp][hTyr(3S-OH,4S-OH)]T[Pro(3S-OH,4S-Me)]; lactam 1-C) | inactive |
| COc1ccccc1C(=O)Nc1cc2c(cc1N1CCCC1)n(C)c(=O)n2C | inactive |
| C=C1C(=O)OC2C1CCC1(C)C(O)CCC(=C)C21 (stereo not drawn) | inactive |
| Cc1nc(C#Cc2ccnc(Cl)c2)c(C)n1-c1ccc(OC(F)(F)F)cc1 | inactive |
| COc1cc(CCc2ccc(OCC=C(C)C)cc2)cc(OC)c1OC | inactive |
| CC(=O)[C@H]1CC[C@H]2[C@@H]3CC=C4C[C@@H](OS(=O)(=O)O)CC[C@]4(C)[C@H]3CC[C@]12C | inactive |
| C=C(C(=O)O)[C@@H]1CC=C(CCC(C)=O)[C@@H](C)CC1 | inactive |
| C=C[C@]1(C)C[C@H](O)[C@H]2C(=C)C(=O)O[C@@H]2[C@H]1C(=C)CO | inactive |
| CC[C@H](C)/C=C(C)/C=C/C1=CC2=C(Cl)C(=O)[C@](C)(O)[C@H](OC(C)=O)[C@H]2CO1 | inactive |
| CN(C)C(=O)Nc1cc(-c2ccccc2)ccc1N(C)C | inactive |
| C/C(=C\CO[C@@H]1O[C@H](CO[C@H]2OC[C@](O)(CO)[C@H]2O)[C@@H](O)[C@H](O)[C@H]1O)C(C)(C)O | inactive |
| CC[C@@H](Nc1c(Nc2cccc(C(=O)N(C)C)c2O)c(=O)c1=O)c1cc(C(C)C)co1 | inactive |
